Compound activity as filed in PubChem BioAssay.
Most compounds without a hit are left out; they make up all but 10% or so of the library.
PTEN del growth = PTEN-deleted cell growth suppression. AID 827. 140,000 tested, 1.2% active. viability, % at 10 µM. HCT116 PTEN-null viability, CellTiter-Glo, 60 h; stronger effect = lower value;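 active = viability at or below a set limit, 4 SD under the median of all tested compounds, cut at about 3.7% in these data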;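 note: PTEN knockout HCT116 line with beta catenin targeted HCT116 as companion control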
L major viab = inhibitors of Leishmania major promastigote growth; 200,000 tested, 9% active; Leishmania major promastigotes, resazurin fluorescence viability; inhibition, % at 10 µM; in the data active = inhibition above about 50%;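 note: promastigotes grown with compound for 44 hours at 28 °C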
p97 ATPase inh = blocks human p97 ATPase activity; P55072; recombinant p97 ATPase, Kinase-Glo ATP luminescence, 3 h; inhibition, % at 8 µM; 220,000 tested, 0.42% active; AID 1481; in the data active = inhibition above about 15%;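 note: 0% = DMSO vehicle and 100% = wells lacking enzyme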
bCat KO growth = beta-catenin-lacking colon tumor cell growth suppression | 140,000 tested, 1.5% active | AID 818 | viability, % at 10 µM | HCT116 beta-catenin knockout viability, CellTiter-Glo, 60 h; stronger effect = lower value;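 active = viability at or under a set limit, the compound median less 4 SD, cut at about 6% in these data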;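 note: 0% = Hyamine 1622 control at 20 µM and 100% = untreated cell control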
ROMK primary = modulators of human ROMK potassium channel | P48048 | Tet-inducible ROMK, thallium flux fluorescence; actives lie on both sides | B-score at 10 µM | 130,000 tested, 2% active | AID 1918;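 active = signal ratio slope over the read window, or its plate-corrected B-score, at least 3 SD from the plate mean, either direction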;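 note: B-score of the F/F0 ratio slope over 7 to 12 s after thallium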
Target sequence (P48048 whole entry, looked up): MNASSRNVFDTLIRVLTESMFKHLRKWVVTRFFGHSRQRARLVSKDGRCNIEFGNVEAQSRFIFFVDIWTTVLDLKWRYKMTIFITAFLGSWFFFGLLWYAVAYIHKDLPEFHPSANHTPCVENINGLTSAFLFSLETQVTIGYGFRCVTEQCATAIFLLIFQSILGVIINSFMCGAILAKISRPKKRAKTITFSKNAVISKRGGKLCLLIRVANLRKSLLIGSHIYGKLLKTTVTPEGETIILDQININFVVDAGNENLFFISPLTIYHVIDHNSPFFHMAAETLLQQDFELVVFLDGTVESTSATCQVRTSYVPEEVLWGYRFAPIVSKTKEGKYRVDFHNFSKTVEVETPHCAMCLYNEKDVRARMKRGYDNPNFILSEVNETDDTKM
Insulin prom inh = TRM-6 insulin promoter activity inhibition | TRM-6 cells (human fetal islet line), insulin promoter-eGFP reporter, imaging; reporter expression induced with tamoxifen | inhibition, % at 2 µM | 130,000 tested, 0.9% active | AID 1273;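 active = inhibition above the mean plus 3 SD, with well images judged a real hit on visual review, cut at about 60% in these data, passing the limit was not always enough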
The depositor's hits bear a star; i = inactive; u = inconclusive; x = not tested or not shown.

SMILES	PTEN del growth	L major viab	p97 ATPase inh	bCat KO growth	ROMK primary	Insulin prom inh
CCOc1ccccc1-c1cc(C(=O)N/N=C/c2ccc3c(c2)OCO3)c2ccccc2n1	48.8	50.7*	2.5	55.5	0.547	31.0
Cc1cc(C2=NNC(=NC3CCCCC3)SC2)c(C)n1-c1c(C)n(C)n(-c2ccccc2)c1=O	89.7	42.7	5.8	87.2	x	-1.3
Cc1cc(C)cc(N(C(=O)c2sc(C)nc2C)C(C(=O)NC(C)(C)C)c2ccncc2)c1 (stereo unspecified)	x	-6.2	-2.4	x	-0.0311	x
CCC(=O)N1CCc2cc(S(=O)(=O)CCC(=O)Nc3cccc(C)n3)ccc21	x	55.7*	-3.2	x	0.0492	x
O=S(=O)(c1ccc(Cl)cc1)N1CCC(N2CCCCCC2)CC1	91.3	96.9*	2.1	90.2	-0.046	x
O=C(CSc1nc2ccccc2s1)CSc1nc2ccccc2s1	96.5	-5.5	3.5	86.5	0.255	-94.3
CN(c1ccccc1)c1ccc(/C=C/[N+](=O)[O-])cc1	3.5*	100.3*	4.5	4.7*	-1.9	x
Cc1ccc(S(=O)(=O)N2N=C3CCCCC3C2(O)C(F)(F)F)cc1 (stereo unspecified)	x	-2.1	-5.4	x	0.735	16.7
COc1ccc(C(=O)/C=C/c2ccc(OC)c(Cn3nnc4ccccc43)c2)cc1	5.3	85.2*	7.0	6.0*	x	7.9
O=C(c1ccc(Cn2c(=S)[nH]c3ccccc3c2=O)cc1)N1CCN(c2ccccn2)CC1	x	99.8*	1.5	x	0.503	36.8
CCn1c(COc2ccccc2)nnc1SCc1ccc(C#N)cc1	92.8	30.2	-10.3	104.5	-1.08	-7.7
Cc1ccc(NC(=O)CN(C)C(=O)CCOc2cccc(C)c2)cc1	92.2	0.4	-4.0	87.7	0.56	-11.8
Cc1cccc2c1NC(=O)C2(c1ccc(O)cc1)c1ccc(O)cc1	64.5	-5.9	2.9	55.9	x	-31.0
COc1ccc(NCC(=O)Nc2ccc(Cl)cc2C)c(OC)c1	45.0	99.0*	-6.5	50.2	x	-82.9
CC1CC(C)(C)NC(=S)N1CCCC(=O)N1CCN(c2ccccc2F)CC1 (stereo unspecified)	99.6	60.5*	2.6	90.7	-0.609	-16.2
COc1ccccc1/C=C(/C(=O)OCC(N)=O)c1ccccc1	98.7	62.0*	0.4	94.8	x	5.4
COC(=O)c1ccc([N+](=O)[O-])cc1N1C(=O)C2C3CCC(C3)C2C1=O (stereo unspecified)	x	-1.2	1.3	x	0.383	x
O=C(N/N=C/c1ccc(F)cc1)c1sccc1OCc1ccc(F)cc1	15.2	88.4*	0.9	14.4	x	22.2
COc1ccc2cc3cc(C(=O)NCCCN4CCOCC4)oc3nc2c1	81.0	97.5*	7.4	88.0	x	-6.2
Nc1nc(-c2ccccn2)nc(N)c1Cc1ccccc1F	x	95.2*	-3.2	x	0.0687	-7.1
N#Cc1ccc(/C=C/C(=O)c2ccco2)cc1	1.6*	30.6	7.8	2.3*	x	-3.0
N#CCc1c(C#N)c(N)nc(N2CCCC(CO)C2)c1C#N (stereo unspecified)	x	3.7	-1.7	x	-2.5	x
COc1cc(CNc2ncn[nH]2)ccc1OCc1cccc(C)c1	x	2.1	0.2	x	1.39	x
CCN(CC)S(=O)(=O)c1ccc(OC)nc1	104.9	-3.8	1.0	95.9	x	-11.6
CCN1CCN(CCCNC(=O)c2cc3cc4ccc(OC)cc4nc3o2)CC1	60.9	100.2*	-3.8	50.0	x	25.0
SMILES	PTEN del growth	L major viab	p97 ATPase inh	bCat KO growth	ROMK primary	Insulin prom inh
CCOC(=O)C1CCCN(c2cc(=O)n(C3CCCCC3)c(=O)[nH]2)C1 (stereo unspecified)	x	2.2	0.3	x	0.825	-123.5
CCOC(=O)C/C(C)=N/NC(=O)c1cccs1	99.9	-6.4	1.1	90.4	0.707	x
COc1ccc(CNc2nc(-c3cccnc3)nn2C(=O)C(C)C)cc1	x	-7.2	0.1	x	0.2	-53.3
Cc1sc2ncnc(NCC(C)(C)N3CCOCC3)c2c1C	42.3	35.4	-0.8	29.4	-1.4	35.7
CC(C)C1CC(C(F)(F)F)n2nc(C(=O)O)cc2N1 (stereo unspecified)	x	-6.7	0.0	x	-0.747	x
CN(c1ccccc1)S(=O)(=O)c1ccc(NC(=O)c2ccc(-c3ccccc3)cc2)cc1	56.8	97.0*	1.0	34.5	x	19.4
N#C/C(=C\c1ccc(-c2cccc([N+](=O)[O-])c2)o1)C(=O)N1CCOCC1	x	5.8	0.7	x	0.651	-7.1
COC(=O)Nc1ccc(S(=O)(=O)N2c3ccccc3CCC2C)cc1 (stereo unspecified)	20.5	99.7*	3.3	18.6	x	x
O=C1NC(=S)S/C1=C/c1ccc(N2CCOCC2)o1	85.0	-5.6	2.8	84.0	-3.34*	-140.6
CCN(CC)CCN(Cc1cc2cc(C)ccc2[nH]c1=O)C(=O)Nc1ccccc1OC	54.3	30.4	-3.8	52.5	x	6.5
C=C(C)CN=C1NN=C(c2cc(C)n(-c3ccc(C)cc3)c2C)CS1	86.1	91.1*	-3.0	84.1	-0.883	-13.3
O=C(Nc1ccc(-n2nncc2-c2ccco2)cc1)c1cc2ccccc2oc1=O	7.9	0.6	3.6	14.6	x	30.0
Cc1c(SCCO)c(=O)[nH]c2cc3c(cc12)OCO3	101.2	2.2	-7.9	97.0	0.57	x
COc1ccc(Cl)c2c1[nH]c1nc(SCc3ccccn3)nnc12	x	52.4*	6.8	x	0.491	7.7
c1ccc(-c2nc(-c3ccncc3)no2)cc1	89.6	-2.0	2.1	84.5	x	u
CCN1/C(=C/C=C/c2oc3ccc(-c4ccccc4)cc3[n+]2CC)Oc2ccc(-c3ccccc3)cc21	x	100.4*	8.4	x	x	i
OC1CCCN(Cc2ccc3c(c2)Cc2ccccc2-3)C1 (stereo unspecified)	89.6	72.8*	2.2	80.4	x	-36.4
Cc1cccc(Cn2c(=O)n(-c3ccc(CC(=O)NCc4ccco4)cc3)c(=O)c3sccc32)c1	24.0	63.4*	5.8	30.5	x	x
COc1ccccc1CC(Cc1nc2ccccc2[nH]1)c1nc2ccccc2[nH]1 (stereo unspecified)	x	98.2*	5.4	x	x	x
COc1cccc(CN2CCNC(=O)C2CC(=O)NCCOc2cccnc2)c1 (stereo unspecified)	x	-2.4	2.1	x	-0.789	x
COCCn1c(SCC(=O)N2CC(=O)Nc3ccccc32)nc2ccccc21	89.8	51.7*	2.8	93.8	x	-48.6
Cc1c(NC(=O)CCc2ccccc2)cccc1[N+](=O)[O-]	x	1.5	4.9	x	-0.35	17.6
CCOc1ccccc1NC(=S)NCC1CCCO1 (stereo unspecified)	89.5	50.9*	-0.1	93.2	x	-8.0
c1ccc(-c2csc(-n3cccn3)n2)cc1	x	-1.3	-2.6	x	1.03	36.4
CC(C)(C)NCc1ccccc1OCc1cccs1	79.6	82.0*	5.1	89.6	x	4.7
Cc1cccc(OCCSCc2nc3ccccc3[nH]2)c1	76.4	6.2	-0.3	80.2	-1.27	x
CCOCCCNCC(=O)N1CCN(S(=O)(=O)c2ccc(C)cc2)CC1	106.2	88.2*	0.5	106.0	x	-337.2
